Bioassay records (PubChem BioAssay)
DT40 TDP1 CPT: DT40-hTDP1 cell growth loss with CPT; chicken DT40 Tdp1-/-;hTDP1 cells + 20 nM CPT, ATP luminescence, 48 h; Potency, µM (highest dose often 46.2 µM), actives largely listed as inhibitors; 420,000 compounds, 12% hits; AID 686979; further: nearly all actives have a fitted effect of over 55% in size
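Cell growth measured by CellTiter-Glo luminescence after a minimum 48 h, 37 C compound exposure with 20 nM CPT in Tdp1-knockout DT40 cells stably expressing hTDP1, seeded 400/well; qHTS titration format.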
DT40 TDP1 no CPT: qHTS for Inhibitors of human tyrosyl-DNA phosphodiesterase 1 (TDP1): qHTS in cells in absence of CPT | Potency, µM (series often up to 46.2 µM), actives largely listed as inhibitors | 420,000 compounds, 15% hits | DT40 Tdp1-/- hTDP1 cells, no CPT, ATP luminescence, 48 h; further: nearly all actives have a fitted effect of over 55% in size
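Compound effects on proliferation are scored in DT40 Tdp1-/-;hTDP1 cells in the absence of CPT. ATP levels (CellTiter-Glo luminescence) are recorded after a ≥48 hr, 37 °C incubation.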
HT1080 IDH1KD tx: kills HT-1080 cells with IDH1 knockdown. HT-1080 IDH1 knockdown viability, ATP luminescence, 48 h. Potency, µM (titrated, usually from 46.1 µM), most hits filed as cytotoxic. 360,000 compounds, 2% hits. AID 686971
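Knockdown cells (IDH1KD HT-1080) received compounds 2 h after plating at 750 cells/well and were kept 48 h at 37 °C in 5% FBS RPMI. A CellTiter-Glo luminescence read gave % activity for curve fitting.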
HT1080-NT tox: kills 2HG-producing HT-1080-NT fibrosarcoma cells; HT-1080-NT fibrosarcoma viability, CellTiter-Glo ATP luminescence, 48 h; Potency, µM (top dose mostly 46.1 µM), usual class: cytotoxic; 360,000 compounds, 1.6% hits;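 further: NT is the 2HG producing partner of a matched IDH1 knockdown line; nearly all actives have a fitted effect of over 55% in size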
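Compounds were tested in concentration-response format on HT-1080-NT cells for 48 hours at 37 degrees C. Cell viability came from CellTiter-Glo luminescence; curves were classified by r2, response magnitude and activity.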
IL1B secr inh: inflammasome signaling inhibition, IL-1 beta readout. 360,000 compounds, 4.7% hits. THP-1 LPS/ATP IL-1B secretion, AlphaLISA, 16 h; stronger effect = lower value. AID 743279. activity change, % at 57.5 µM; in the data active means activity change below about -50%; inconclusive means mostly about -30% to -49%
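THP-1 cells pretreated 1 hr with compounds (up to 57.5 uM final), then stimulated with LPS (250 ng/mL final) plus ATP (1.25 mM final); secreted IL-1B measured by AlphaLISA after 16 hr, decreased signal indicating inhibition.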
Numbers stand for hits; n = inactive; u = inconclusive; x = no result given; ! = not active in a repeat; [ ] = remark or other dose. This is a sample that favours compounds with a hit; in the whole collection about 19% have one here. Unless noted, the call rests on the fitted dose curve; in most records, active means well fitted curve in the direction sought with a large enough effect; inconclusive means small, poorly fitted or top-dose-only effect, or another doubt; inactive means no such curve, though single readings can be large; an effect the other way counts as inactive or inconclusive.

SMILES	DT40 TDP1 CPT	DT40 TDP1 no CPT	HT1080 IDH1KD tx	HT1080-NT tox	IL1B secr inh
CCOC(=O)[C@]12Cc3ccsc3[C@H]1N(Cc1ccccc1)C(=O)c1ccccc12	u	18µM	n	n	n
OC[C@@H](O)[C@H]1O[C@@H]2O[C@@H](C(Cl)(Cl)Cl)O[C@@H]2[C@H]1O	n	n	x	x	x
N#CC12CC(=O)N1Cc1cnnn1-c1ccccc12 (configuration not stated)	n	n	n	u	n
O=C1c2ccccc2-n2nncc2C2c3cc(Br)ccc3CCN12 (configuration not stated)	u	n	n	n	n
COc1ccc2c(C)c(CC(=O)N3C[C@H]4C[C@@H](C3)c3cccc(=O)n3C4)c(=O)oc2c1	n	n	n	n	n
CCCCOP(=O)(OCCCC)C(O)c1ccc(Br)cc1 (configuration not stated)	23µM	18µM	n	n	n
CCn1cc2nc(SCc3cc(C)ccc3C)n(Cc3ccc(OC)cc3)c(=O)c2n1	10µM	7.3µM	x	x	x
Cc1[nH]c2ccccc2c1CCCNC1CCCCC1	u	18µM	n	n	u
CC(C)(O)C1C2OC(=O)C1[C@]1(O)CC3O[C@@]34C(=O)OC2[C@@]14C (some centres not stated)	n	n	x	x	x
CN1CCC[C@@H]1c1cccnc1	n	n	x	x	x
CCOC(=O)[C@]12Cc3cc4ccccc4cc3[C@H]1N(Cc1ccccc1)C(=O)c1ccccc12	16µM	21µM	15µM	16µM	-110
O=C(NN=Cc1ccc2c(c1)CCC2)c1cccc([N+](=O)[O-])c1	u	u	n	n	n
CCOC(=O)C1CCN(Cc2ccc(Cl)nc2)CC1	n	n	n	n	n
COc1cccc(C2Nc3ccccc3C(=O)N2Cc2ccccc2)c1 (configuration not stated)	n	u	n	n	u
COc1ccc(CNC(=O)/C=C/c2ccc3[nH]cc(CCN(C)C)c3c2)cc1	n	n	n	n	n
C#C[C@]1(O)C=C[C@H]2[C@@H]3CCC4=CC(=O)CC[C@@H]4[C@H]3CC[C@@]21CC	15µM	15µM	x	x	x
CCCNC(=O)c1cc2c(c(-c3cccc(-c4cc5ccccc5o4)c3)n1)[C@H](CCO)N(C(=O)NC(C)C)C2	8.2µM	12µM	u	u	-72
CN(C(=O)Cc1ccc(Cl)c(Cl)c1)[C@@H](CN1CCCC1)c1cccc(OCC(=O)O)c1	n	n	x	x	x
CC1CN(O)C2CCc3c(no[n+]3[O-])C12O (configuration not stated)	n	n	n	n	n
Cc1ccc2c(c1)C1CN(C)CCC1N2C(=O)COc1ccc(S(=O)(=O)N2CCOCC2)cc1 (configuration not stated)	n	n	n	n	n
Cn1cc(C=C2C(=O)NC(=O)NC2=O)c2ccccc21	n	n	u	n	n
CCOP(=O)(C#Cc1ccccc1)C(O)c1ccc(Br)cc1 (configuration not stated)	u	u	n	n	n
CNNC	n	n	x	x	x
CC1CCN(c2cc(Br)c([N+](=O)[O-])cc2F)CC1	u	u	n	n	n
CN1C2CCC1CC(C(=O)OC(CO)c1ccccc1)C2 (configuration not stated)	n[9.04 µM]	n[9.04 µM]	x	x	x
SMILES	DT40 TDP1 CPT	DT40 TDP1 no CPT	HT1080 IDH1KD tx	HT1080-NT tox	IL1B secr inh
COC(=O)C1=C(c2cc3ccccc3s2)C[C@@H]2CC[C@H]1N2C(=O)N1CCC(C)CC1	5.2µM	2.6µM	n	n	n
CCOC(=O)[C@]12Cc3c(cc(OC)c(OC)c3OC)[C@H]1N(Cc1ccccc1)C(=O)c1ccccc12	u	16µM	n	n	u
Cc1ccccc1-c1ccc2c(c1)C1c3c(-c4ccccc4)nnn3-c3ccccc3C(=O)N1CC2 (configuration not stated)	21µM	29µM	n	n	n
O=C(O)[C@@H]1CSC(c2cccnc2)N1 (some centres not stated)	n[9.04 µM]	n[9.04 µM]	x	x	x
O=C(CSC1c2ccccc2-c2ccccc21)N/N=C/c1ccccc1O	7.3µM	6.5µM	u	4.5µM	n
O=C1NC(=O)C(=Cc2csc3ccccc23)C(=O)N1	16µM	18µM	n	n	n
CN[C@H]1C[C@@H](N)[C@H](O)[C@@H](O[C@@H]2O[C@H](CO)[C@H](O)[C@@H]3OC4(O[C@H]23)O[C@H](C(N)CO)[C@H](O)[C@H](O)[C@H]4O)[C@@H]1O (some centres not stated)	n	n	x	x	x
Cc1nc2ccccc2c(=O)n1-c1ccccc1Cl	u	24µM	x	x	x
Cc1ccc(N2CCN(C(=O)C3CCC(CNS(=O)(=O)c4ccc(Br)s4)CC3)CC2C)cc1 (configuration not stated)	7.3µM	4.6µM	x	x	x
COc1ccc(NC(=O)C2(C)Cc3c(-c4ccc(N(C)C)cc4)ccnc3O2)cc1OC (configuration not stated)	u	u	n	n	n
CCOc1ccc(NC(=O)N2C[C@H]3C[C@@H](C2)c2cccc(=O)n2C3)cc1	n	n	n	n	n
O=C1NC(=S)N(c2ccccc2F)C(=O)/C1=C\c1cccs1	21µM	u	n	n	-91
CCOC(=O)C1C2NC(=O)N(Cc3ccccc3)C1(C)Oc1c(OC)cccc12 (configuration not stated)	n	n	n	n	n
CN(C(=O)CCN1C(=O)/C(=C/c2ccc(F)cc2)SC1=S)C1CCS(=O)(=O)C1 (configuration not stated)	21µM	21µM	n	n	n
CCOc1ccccc1NC(=O)c1sc2nc3c(cc2c1N)CN(Cc1ccccc1)CC3	16µM	23µM	x	x	x
OCC(CBr)(CBr)CBr	n	u	n	n	n
O=C(N/N=C/C1C(=O)NC(=S)N(c2ccccc2)C1=O)c1cc(Br)c(O)c(Br)c1 (configuration not stated)	16µM	u	n	n	n
CCOc1ccc(N2C(=O)/C(=C/c3ccco3)C(=O)NC2=S)cc1	n	n	n	n	n
Cc1ccc(S(=O)(=O)N2CCC(C(=O)N3CCC4(CC3)OCCO4)CC2)cc1	n	n	n	n[9.24 µM]	n
COc1ccccc1-n1c(-c2ccccc2Br)nc2ccccc2c1=O	23µM	18µM	n	n	n
O=C1NC(=O)N(c2cccc(Br)c2)C(=O)/C1=C/c1ccsc1	u	u	23µM	u	n
O=C(Nc1cccc2ccccc12)N1Cc2ccccc2-n2nncc2C1	n	u	n	n	n
c1cncc(CNC2CCCC2)c1	n	n	n	n	n
